Experiment [1] in a line: Nuclear factor erythroid 2-related factor 2/antioxidant responsive element (Nrf2/ARE) small molecule agonists: qHTS cell viability counter screen in human keratinocytes (AID 1919968; active means well fitted curve in the direction sought with a large enough effect in the repeat runs; an effect the other way counts as inactive or inconclusive; further: nearly all actives have a fitted effect of over 55% in size). The method in brief: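 Seed 1,500 KeratinoSens cells per well, then incubate 5 h at 37 C/5% CO2. Add compounds in DMSO and incubate 23 h. Add CellTiter-Fluor, wait 1 h and read fluorescence.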

A short description of experiment [2]: Nuclear factor erythroid 2-related factor 2/antioxidant responsive element (Nrf2/ARE) small molecule agonists: luciferase reporter gene qHTS assay in human keratinocytes (AID 1919969). Further: nearly all actives have a fitted effect of over 35% in size. A general note: In a reporter assay the amount or activity of a reporter protein is the signal.
Experiment [3] concerns the target Gonadotropin-releasing hormone receptor (Homo sapiens) (UniProt P30968). The experiment can be described thus: Human gonadotropin-releasing hormone receptor (GnRHR) small molecule agonists, calcium flux assay in GnRHR-HEK293 cells (AID 1920063). Further: nearly all actives have a fitted effect of over 35% in size. The method in brief:
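Cells: HEK293 stably expressing human GnRHR. Steps: overnight (18 h) culture, 1 h calcium dye loading at 37 C, compound addition, kinetic fluorescence read at 480/540 nm. Each compound tested at 15 concentrations in triplicate.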
For orientation: Calcium assays in cells follow changes in intracellular calcium, usually with a dye or a luminescent sensor.

The target of experiment [4] is KiSS-1 receptor (Homo sapiens) (UniProt Q969F8). Description: Human kisspeptin (KISS1R) small molecule agonists, calcium flux assay in KISS1R-HEK293 cells (AID 1920064; active means well fitted curve in the direction sought with a large enough effect in the repeat runs; an effect the other way counts as inactive or inconclusive). The method in brief:
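Cells plated and incubated 18 h; dye added, 1 h at 37 C; compounds in DMSO pinned in; signal read at 480/540 nm every second for 3 min. Each compound tested at 15 concentrations in triplicate.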

Experiment [5] can be described thus: G protein-coupled receptor (GPCR) small molecule agonists, calcium flux assay: HEK293 wild type cell line counter screen (AID 1920065). The method in brief: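 Counter-screen of the Tox21 10K library for non-specific calcium release: dye-loaded cells received compounds in DMSO and were monitored by kinetic fluorescence (480/540 nm, 3 min). Fifteen concentrations, run in triplicate.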

The nature of experiment [6]: p53 small molecule agonists, cell-based qHTS assay with human liver microsomes (AID 1963577).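 Further: p53 response element beta-lactamase reporter cells with liver microsomes plus NADPH.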 The method in brief:
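In this qHTS, p53 response-element beta-lactamase cells receive test compound together with a microsome/NADPH activating system (0.5 mg/mL final each) and are incubated 16 h at 37 C before LiveBLAzer fluorescence detection.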

Experiment [7] is described as follows: p53 small molecule agonists, cell-based qHTS assay with rat liver microsomes (AID 1963578). The method in brief:
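Agonist mode in p53RE-bla reporter cells, with compounds co-incubated 16 h at 37 C alongside 0.5 mg/mL rat liver microsomes and 0.5 mg/mL NADPH (final), followed by a 2 h LiveBLAzer detection step.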

Experiment [8] can be described thus: p53 small molecule agonists, cell-based qHTS assay with human liver microsomes: qHTS cell viability counter screen (AID 1963579). Further: nearly all actives have a fitted effect of over 45% in size. The method in brief:
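Metabolically activated exposure: compounds, human liver microsomes and NADPH (0.5 mg/mL final apiece) were added to p53RE-bla cells seeded 5 h earlier, left 16 h at 37 C, and then assessed for viability by CellTiter-Glo luminescence.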

Experiment [9] in a line: p53 small molecule agonists, cell-based qHTS assay with rat liver microsomes: qHTS cell viability counter screen (AID 1963580). Further: nearly all actives have a fitted effect of over 45% in size. The method in brief: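 In HCT-116 cells carrying a p53 response element-bla reporter, compounds were metabolically activated in situ by rat liver microsomes with NADPH over 16 h. Cell ATP content then served as the cytotoxicity measure.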
(qHTS replaces the single test concentration by a dilution series.)

A short description of experiment [10]: p53 small molecule agonists, cell-based qHTS assay (AID 1963582; active means well fitted activation curve with a large enough effect in the signal ratio in the repeat runs, not every such curve was filed as active; the % refers to the signal ratio). The method in brief: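 Quantitative HTS in p53RE-bla cells: after a 5 h settling period, compounds delivered in DMSO were left on cells for 16 h at 37 C, and reporter induction was measured as fluorescence following 2 h substrate loading.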
The target of experiment [11] is 5-hydroxytryptamine receptor 2A (Homo sapiens) (UniProt P28223). The experiment can be described thus: 5-hydroxytryptamine receptor 2A (HTR2A) small molecule agonists, cell-based qHTS assay (AID 1963587). Further: nearly all actives have a fitted effect of over 30% in size. The method in brief: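 HTR2A-CHO cells, plated 18 h at 37 C/5% CO2, dye-loaded 1 h at 37 C; compounds in DMSO added by pin tool (agonist mode). Intracellular calcium flux read as kinetic fluorescence on FDSS over 2 min at 1 s intervals.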
Sequence of 5-hydroxytryptamine receptor 2A (Homo sapiens) (P28223 whole entry, looked up): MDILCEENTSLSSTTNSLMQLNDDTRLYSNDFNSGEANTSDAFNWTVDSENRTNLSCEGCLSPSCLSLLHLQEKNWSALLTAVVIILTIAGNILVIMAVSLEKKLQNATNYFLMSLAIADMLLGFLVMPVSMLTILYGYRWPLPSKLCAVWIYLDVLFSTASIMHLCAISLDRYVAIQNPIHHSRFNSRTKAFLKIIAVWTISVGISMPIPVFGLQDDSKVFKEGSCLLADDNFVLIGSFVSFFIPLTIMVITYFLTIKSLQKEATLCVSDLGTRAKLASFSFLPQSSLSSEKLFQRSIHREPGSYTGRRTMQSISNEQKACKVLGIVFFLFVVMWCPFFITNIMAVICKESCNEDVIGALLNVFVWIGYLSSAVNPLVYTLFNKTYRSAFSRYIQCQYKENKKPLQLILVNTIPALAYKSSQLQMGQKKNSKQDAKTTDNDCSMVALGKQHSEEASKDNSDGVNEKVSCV

Experiment [12] deals with Muscarinic acetylcholine receptor M1 (Homo sapiens) (UniProt P11229). The experiment can be described thus: Cholinergic receptor muscarinic 1 (CHRM1) small molecule antagonists, cell-based qHTS assay (AID 1963588). Further: nearly all actives have a fitted effect of over 40% in size. The method in brief:
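CHRM1-CHO calcium-flux assay, antagonist mode. Cells were seeded 18 h, dye-loaded 1 h at 37 C and given compound for 5 min at RT, then acetylcholine was added at 50nM. FDSS fluorescence was read 3 min; 15 concentrations, three runs.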

The target is the same in experiment [13]. The experiment can be described thus: Cholinergic receptor muscarinic 1 (CHRM1) small molecule agonists, cell-based qHTS assay (AID 1963589). Further: nearly all actives have a fitted effect of over 35% in size. The method in brief: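 Agonist-mode qHTS in CHO cells stably carrying human muscarinic M1. Intracellular calcium is tracked by fluorescence every second after compound transfer; each compound runs at 15 concentrations in three independent runs.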

The nature of experiment [14]: cAMP Responsive Elements (CRE) small molecule agonists, cell-based qHTS assay (AID 1963590). The method in brief: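 Agonist mode qHTS in CRE-bla HEK 293T cells: compounds dosed from DMSO for 3 h at 37 C/5% CO2, followed by LiveBLAzer B/G FRET substrate for 2 h at room temperature.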
Experiment [15] can be described thus: cAMP Responsive Elements (CRE) small molecule antagonists, cell-based qHTS assay (AID 1963591; active means well fitted inhibition curve with a large enough effect in the signal ratio in the repeat runs, not every such curve was filed as active; the % refers to the signal ratio). The method in brief:
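Antagonist mode: test compounds are co-incubated with the adenylyl cyclase activator NKH477 (0.25 uM final) on CRE-bla HEK293T cells for 3 h at 37 °C, followed by LiveBLAzer substrate loading.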

Experiment [16] has as its target D(2) dopamine receptor (Homo sapiens) (UniProt P14416). The experiment can be described thus: Dopamine D2 receptor (DRD2) small molecule agonists, cell-based qHTS assay (AID 1963594). Further: nearly all actives have a fitted effect of over 35% in size. The method in brief:
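HEK293 cells stably expressing DRD2 were cultured 24 h at 37 C, then given Ro20-1724 (0.1 mM final) and compounds for 10 min at room temperature. NKH477 (200nM) was then added for 30 min. cAMP was read by HTRF.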

For experiment [17] the target is unchanged. Description: Dopamine D2 receptor (DRD2) small molecule antagonists, cell-based qHTS assay (AID 1963595; active means well fitted inhibition curve with a large enough effect in the signal ratio in the repeat runs, with a control signal flat; the % refers to the signal ratio; further: potency means the concentration at half of the fitted maximal effect). The method in brief: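 In this cell-based antagonist screen, compounds act for 10 min at room temperature before a 30 min challenge with 12 nM quinpirole and 200 nM NKH477. cAMP is quantified by HTRF competition in DRD2-HEK293 cells containing 0.1 mM Ro20-1724.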

Experiment [18] has as its target 5-hydroxytryptamine receptor 2A (Homo sapiens) (UniProt P28223). Description: 5-hydroxytryptamine receptor 2A (HTR2A) small molecule antagonists, cell-based qHTS assay (AID 1963586). Further: nearly all actives have a fitted effect of over 45% in size. The method in brief:
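Antagonist-mode intracellular calcium assay: DOI (4 nM) added after 5 min compound pre-incubation at room temperature to dye-loaded HTR2A-CHO cells. Fluorescence followed for 3 min, sampled every second.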

Experiment [19] deals with Beta-2 adrenergic receptor (Homo sapiens) (UniProt P07550). The experiment can be described thus: Adrenergic beta2 receptor (ADRB2) small molecule antagonists, cell-based qHTS assay (AID 1963592). Further: series mostly up to about 92 µM; nearly all actives have a fitted effect of over 50% in size. The method in brief: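 Cells (CHO, stable ADRB2 overexpression) incubated 18-20hr at 37C; compounds added from DMSO; agonist mix (1nM isoproterenol, 100uM IBMX, 25uM Ro-20-1724) added; 0.5hr RT; d2-cAMP and anti-cAMP-cryptate added; 1hr RT; 665/615 nm read.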
Sequence of Beta-2 adrenergic receptor (Homo sapiens) (P07550 whole entry, looked up): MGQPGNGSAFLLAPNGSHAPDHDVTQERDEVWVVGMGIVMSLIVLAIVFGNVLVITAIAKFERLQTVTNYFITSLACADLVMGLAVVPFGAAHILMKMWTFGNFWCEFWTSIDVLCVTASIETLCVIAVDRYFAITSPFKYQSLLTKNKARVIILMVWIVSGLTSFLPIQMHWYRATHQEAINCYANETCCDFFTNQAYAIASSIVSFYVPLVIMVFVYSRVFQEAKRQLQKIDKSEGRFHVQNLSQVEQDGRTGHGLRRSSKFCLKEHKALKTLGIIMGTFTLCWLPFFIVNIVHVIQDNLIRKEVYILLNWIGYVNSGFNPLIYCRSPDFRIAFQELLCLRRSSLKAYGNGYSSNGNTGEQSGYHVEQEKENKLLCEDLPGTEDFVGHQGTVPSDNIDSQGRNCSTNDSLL

Unmarked numbers belong to inactive results. Records with an inconclusive call do not appear. Activity calls are given as the source filed them. Unless noted, the call rests on the fitted dose curve.

Sequence of KiSS-1 receptor (Homo sapiens) (Q969F8 whole entry, looked up): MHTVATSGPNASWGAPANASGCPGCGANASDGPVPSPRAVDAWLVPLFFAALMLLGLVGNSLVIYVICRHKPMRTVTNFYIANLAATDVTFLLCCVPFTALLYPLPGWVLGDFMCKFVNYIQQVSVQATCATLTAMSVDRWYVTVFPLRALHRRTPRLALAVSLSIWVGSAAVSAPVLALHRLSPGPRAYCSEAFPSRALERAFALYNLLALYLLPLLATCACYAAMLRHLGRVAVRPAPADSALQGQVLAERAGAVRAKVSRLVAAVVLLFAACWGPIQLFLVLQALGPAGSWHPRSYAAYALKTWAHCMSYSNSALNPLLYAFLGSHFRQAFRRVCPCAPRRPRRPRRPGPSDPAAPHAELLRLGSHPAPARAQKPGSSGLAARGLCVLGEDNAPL
Sequence of Gonadotropin-releasing hormone receptor (Homo sapiens) (P30968 whole entry, looked up): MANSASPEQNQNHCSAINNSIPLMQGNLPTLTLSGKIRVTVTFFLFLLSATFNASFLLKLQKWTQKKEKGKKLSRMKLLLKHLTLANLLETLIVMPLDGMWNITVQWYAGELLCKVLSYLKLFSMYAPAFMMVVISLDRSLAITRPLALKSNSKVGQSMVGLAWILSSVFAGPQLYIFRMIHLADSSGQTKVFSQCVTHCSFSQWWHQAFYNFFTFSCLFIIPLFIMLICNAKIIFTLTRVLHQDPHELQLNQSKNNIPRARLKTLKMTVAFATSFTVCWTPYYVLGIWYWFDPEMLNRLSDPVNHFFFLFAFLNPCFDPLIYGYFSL
Sequence of Muscarinic acetylcholine receptor M1 (Homo sapiens) (P11229 whole entry, looked up): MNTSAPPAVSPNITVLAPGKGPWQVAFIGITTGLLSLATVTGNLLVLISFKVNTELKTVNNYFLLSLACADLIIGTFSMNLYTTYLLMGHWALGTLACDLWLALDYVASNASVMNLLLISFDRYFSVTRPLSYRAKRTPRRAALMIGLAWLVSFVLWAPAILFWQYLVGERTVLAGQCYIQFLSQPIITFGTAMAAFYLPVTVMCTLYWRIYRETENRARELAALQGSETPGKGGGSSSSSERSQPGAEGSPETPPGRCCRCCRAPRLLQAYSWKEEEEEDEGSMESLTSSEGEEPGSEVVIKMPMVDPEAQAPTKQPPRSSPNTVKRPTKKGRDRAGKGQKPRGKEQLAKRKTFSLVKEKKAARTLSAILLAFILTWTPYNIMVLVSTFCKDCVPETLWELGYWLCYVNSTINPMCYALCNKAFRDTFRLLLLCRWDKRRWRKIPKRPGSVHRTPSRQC
Sequence of D(2) dopamine receptor (Homo sapiens) (P14416 whole entry, looked up): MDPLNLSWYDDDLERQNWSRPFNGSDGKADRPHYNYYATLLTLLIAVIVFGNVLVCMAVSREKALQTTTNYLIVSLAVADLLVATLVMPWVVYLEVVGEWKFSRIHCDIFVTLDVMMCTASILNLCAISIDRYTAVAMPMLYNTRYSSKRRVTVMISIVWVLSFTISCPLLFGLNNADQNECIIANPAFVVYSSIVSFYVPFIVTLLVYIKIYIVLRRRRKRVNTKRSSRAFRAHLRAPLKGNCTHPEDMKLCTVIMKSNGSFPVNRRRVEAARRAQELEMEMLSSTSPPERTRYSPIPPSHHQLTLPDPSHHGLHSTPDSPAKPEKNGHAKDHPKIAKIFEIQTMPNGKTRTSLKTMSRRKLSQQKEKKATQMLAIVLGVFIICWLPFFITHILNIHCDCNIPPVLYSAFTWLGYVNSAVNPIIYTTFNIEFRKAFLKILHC

For the molecule `CCOC(=O)CC(=O)c1cc(F)c(Cl)nc1Cl`, the Potency entry in experiment [1], in [2], in experiment [3], in experiment [6], in experiment [7] and in [8] was “inactive” throughout. In addition, the Potency entry in [9], in experiment [10], in experiment [11], in [12], in [13] and in experiment [14] was “inactive” in each case. The Potency entry in experiment [15], in experiment [16] and in [17] was “inactive” throughout. Moreover, the result in experiment [4] and in [5] was inactive.

As for `COC(=O)[C@@H]1[C@H]2C[C@H]3c4[nH]c5ccccc5c4CCN3C[C@@H]2CC[C@@H]1O`, the Potency entry in experiment [1], in [2], in experiment [3], in experiment [6], in experiment [7] and in [8] was “inactive” throughout. For the same molecule, the Potency result in experiment [9], in [10], in experiment [14], in experiment [15] and in experiment [16] was “inactive” in each case. The outcome in [4] and in experiment [5] was inactive. Besides, the Potency in experiment [17] was 23.7 µM (active).

`Clc1cc(Cl)c(-c2c(Cl)c(Cl)cc(Cl)c2Cl)cc1Cl`: the Potency result in [1], in [2], in [3], in experiment [6], in [7] and in [8] was “inactive” in each case. Also, the Potency entry in [9], in [10], in [18], in experiment [11], in experiment [14] and in experiment [15] was “inactive” throughout. The Potency result in experiment [19], in [16] and in [17] was “inactive” throughout. Also, the outcome in [4] and in experiment [5] was inactive.

Consider `CC1(C)CC(O)CC(C)(C)N1`, for which the Potency entry in experiment [1], in experiment [2], in [3], in experiment [6], in experiment [7] and in experiment [8] was “inactive” throughout. The Potency result in [9], in experiment [10], in experiment [18], in [13], in experiment [14] and in [15] was “inactive” throughout. Moreover, the Potency entry in experiment [19], in experiment [16] and in experiment [17] was “inactive” throughout. Further, the result in experiment [4] and in [5] was inactive.

For the molecule `O=C(NCCO[N+](=O)[O-])c1cccnc1`, the Potency entry in [1], in experiment [2], in experiment [3], in experiment [6], in experiment [7] and in [8] was “inactive” each time. The Potency entry in [9], in experiment [10], in [18], in [12], in [13] and in [14] was “inactive” in each case. Moreover, the Potency result in experiment [15], in [19], in experiment [16] and in experiment [17] was “inactive” throughout. Moreover, the outcome in experiment [4] and in experiment [5] was inactive.

With `CN[C@@H]1[C@H](O)[C@H](NC)[C@H]2O[C@@]3(O)C(=O)C[C@@H](C)O[C@H]3O[C@@H]2[C@H]1O`, the Potency result in [1], in experiment [2], in experiment [3], in experiment [6], in experiment [7] and in experiment [8] was “inactive” in each case. Besides, the Potency result in [9], in [10], in [15], in experiment [19], in [16] and in experiment [17] was “inactive” each time. For the same molecule, the outcome in experiment [4] and in experiment [5] was inactive.

For the molecule `CCC1NC(=O)c2cc(S(N)(=O)=O)c(Cl)cc2N1` (stereo not given), the Potency entry in [1], in experiment [2], in experiment [3], in experiment [6], in [7] and in experiment [8] was “inactive” throughout. The Potency result in experiment [9], in experiment [10], in [18], in experiment [12], in experiment [13] and in experiment [15] was “inactive” in each case. In experiment [16], the Potency entry was “inactive”. Moreover, the result in experiment [4] and in experiment [5] was inactive.

In the case of `C=Cc1ccccc1`, the Potency result in experiment [1], in [2], in experiment [3], in experiment [6], in experiment [7] and in experiment [8] was “inactive” each time. Moreover, the Potency entry in [9], in experiment [18], in experiment [11], in experiment [12], in experiment [13] and in experiment [14] was “inactive” each time. For the same molecule, the Potency result in experiment [15], in experiment [19], in [16] and in experiment [17] was “inactive” each time. In addition, the outcome in experiment [4] and in experiment [5] was inactive.

The record behind these values is PubChem BioAssay (Tox21).
